Laboratory results: publication PMC9911399, “Two distinct binding modes provide the RNA-binding protein RbFox with extraordinary sequence specificity”
Residue numbers refer to the chain shown, from its start. In all, about 16,000 sequences were measured (“ka relative to ugcaugu”: median about 0.0091, highest 2% from about 0.032 on). This is one part of a sample in which the highest values are shown more often than they occur.

T1: RBFOX1 RRM (Homo sapiens, UniProt Q9NWB1 109-208)
T1 sequence: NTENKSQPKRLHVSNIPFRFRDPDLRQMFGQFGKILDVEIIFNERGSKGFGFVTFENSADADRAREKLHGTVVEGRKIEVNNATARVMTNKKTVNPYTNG

B1: UUUCUAU (DNA:RNA)
RNA: GGGAGACCGGAAUUCAGAUUGUCCUUUCUAUUUAAAUCCCGUCGUAGCCACCA
DNA 1: CAATCTGAATTCCGGTCTCCC
DNA 2: TGGTGGCTACGACGGGATT
B2: UGCAUCU (DNA:RNA)
RNA: B1 RNA with U26G, U27C, C28A, A30C
DNA 1: CAATCTGAATTCCGGTCTCCC
DNA 2: TGGTGGCTACGACGGGATT
B3: AUCCGAU (DNA:RNA)
RNA: B1 RNA with U25A, U27C, U29G
DNA 1: CAATCTGAATTCCGGTCTCCC
DNA 2: TGGTGGCTACGACGGGATT
B4: ACAACUC (DNA:RNA)
RNA: GGGAGACCGGAAUUCAGAUUGUCCACAACUCUUAAAUCCCGUCGUAGCCACCA
DNA 1: CAATCTGAATTCCGGTCTCCC
DNA 2: TGGTGGCTACGACGGGATT
B5: GCCAUCC (DNA:RNA)
RNA: B4 RNA with A25G, A27C, C29U, U30C
DNA 1: CAATCTGAATTCCGGTCTCCC
DNA 2: TGGTGGCTACGACGGGATT
B6: CGCUAUU (DNA:RNA)
RNA: B4 RNA with A25C, C26G, A27C, A28U, C29A, C31U
DNA 1: CAATCTGAATTCCGGTCTCCC
DNA 2: TGGTGGCTACGACGGGATT
B7: UAGAUGA (DNA:RNA)
RNA: B1 RNA with U26A, U27G, C28A, A30G, U31A
DNA 1: CAATCTGAATTCCGGTCTCCC
DNA 2: TGGTGGCTACGACGGGATT
B8: UGUUGGG (DNA:RNA)
RNA: B1 RNA with U26G, C28U, U29G, A30G, U31G
DNA 1: CAATCTGAATTCCGGTCTCCC
DNA 2: TGGTGGCTACGACGGGATT
B9: UGGGUUC (DNA:RNA)
RNA: B4 RNA with A25U, C26G, A27G, A28G, C29U
DNA 1: CAATCTGAATTCCGGTCTCCC
DNA 2: TGGTGGCTACGACGGGATT
B10: CUGGUUC (DNA:RNA)
RNA: B4 RNA with A25C, C26U, A27G, A28G, C29U
DNA 1: CAATCTGAATTCCGGTCTCCC
DNA 2: TGGTGGCTACGACGGGATT
B11: UGGGGGG (DNA:RNA)
RNA: B1 RNA with U26G, U27G, C28G, U29G, A30G, U31G
DNA 1: CAATCTGAATTCCGGTCTCCC
DNA 2: TGGTGGCTACGACGGGATT
B12: UGGUUCU (DNA:RNA)
RNA: B1 RNA with U26G, U27G, C28U, A30C
DNA 1: CAATCTGAATTCCGGTCTCCC
DNA 2: TGGTGGCTACGACGGGATT
B13: CUGGGUU (DNA:RNA)
RNA: B1 RNA with U25C, U27G, C28G, U29G, A30U
DNA 1: CAATCTGAATTCCGGTCTCCC
DNA 2: TGGTGGCTACGACGGGATT
B14: UCCUGGG (DNA:RNA)
RNA: B4 RNA with A25U, A27C, A28U, C29G, U30G, C31G
DNA 1: CAATCTGAATTCCGGTCTCCC
DNA 2: TGGTGGCTACGACGGGATT
B15: UGGUUUU (DNA:RNA)
RNA: B1 RNA with U26G, U27G, C28U, A30U
DNA 1: CAATCTGAATTCCGGTCTCCC
DNA 2: TGGTGGCTACGACGGGATT
B16: UGGGUUG (DNA:RNA)
RNA: B1 RNA with U26G, U27G, C28G, A30U, U31G
DNA 1: CAATCTGAATTCCGGTCTCCC
DNA 2: TGGTGGCTACGACGGGATT
B17: CCCCUGG (DNA:RNA)
RNA: B1 RNA with U25C, U26C, U27C, A30G, U31G
DNA 1: CAATCTGAATTCCGGTCTCCC
DNA 2: TGGTGGCTACGACGGGATT
B18: UGGGUUU (DNA:RNA)
RNA: B1 RNA with U26G, U27G, C28G, A30U
DNA 1: CAATCTGAATTCCGGTCTCCC
DNA 2: TGGTGGCTACGACGGGATT
B19: UGCUGGG (DNA:RNA)
RNA: B1 RNA with U26G, U27C, C28U, U29G, A30G, U31G
DNA 1: CAATCTGAATTCCGGTCTCCC
DNA 2: TGGTGGCTACGACGGGATT
B20: AAAUAAA (DNA:RNA)
RNA: B4 RNA with C26A, A28U, C29A, U30A, C31A
DNA 1: CAATCTGAATTCCGGTCTCCC
DNA 2: TGGTGGCTACGACGGGATT

Target: T1, RBFOX1 RRM
Assay: EMSA; HiTS-Eq, 1 nM pool, 10 min; buffer printed only for the single-RNA assays: 10 mM Tris pH 7.5, 150 mM NaCl, 3.4 mM EDTA, 0.001% NP-40, 30 C
Settings: tags: His6 N-terminal (pET28a); label: 5' 32P
Method in brief: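 Purified RbFox RRM (wild type or mutant) was equilibrated for 10 min in 50 µL with 1 nM of a 5′-radiolabelled pool of RNA with 7 randomized nucleotides, its flanks annealed to DNA oligonucleotides, across increasing protein concentrations. Free RNA was separated by 8% native PAGE, excised, reverse-transcribed, PCR-barcoded and sequenced on an Illumina HiSeq 2500. Relative association constants came from read-count changes of each variant against the control reaction, normalised to the cognate motif.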

Binder	binding signal
B1	0.00863 KA relative to UGCAUGU
B2	0.0208 KA relative to UGCAUGU
B3	0.00393 KA relative to UGCAUGU
B4	0.00147 KA relative to UGCAUGU
B5	0.00701 KA relative to UGCAUGU
B6	0.00582 KA relative to UGCAUGU
B7	0.0121 KA relative to UGCAUGU
B8	0.00877 KA relative to UGCAUGU
B9	0.0352 KA relative to UGCAUGU
B10	0.0321 KA relative to UGCAUGU
B11	0.0192 KA relative to UGCAUGU
B12	0.019 KA relative to UGCAUGU
B13	0.0262 KA relative to UGCAUGU
B14	0.00619 KA relative to UGCAUGU
B15	0.0278 KA relative to UGCAUGU
B16	0.0558 KA relative to UGCAUGU
B17	0.0109 KA relative to UGCAUGU
B18	0.0379 KA relative to UGCAUGU
B19	0.0153 KA relative to UGCAUGU
B20	0.000652 KA relative to UGCAUGU
